Source: the antibiotic and cytotoxicity screens of Wong et al. (2023)
Among all 39,000 compounds or so, about 3,300 (8.5%) were called active. The list comes from a sample in which actives are over-represented; it also holds similar structures and randomly drawn compounds.

These molecules were tested on HepG2 (assay: cytotoxicity call (relative viability < 0.9)). Conditions: 10 µM.
In the case of `CC(C)NC(=O)Nc1cccc2c1O[C@@H](CN(C)C(=O)Nc1ccc3c(c1)OCO3)[C@@H](C)CN([C@H](C)CO)C2=O`, the cytotoxicity call is reported as “inactive”. In the case of `O=C1O[C@@H](c2ccccc2)[C@@H](c2ccccc2)N2[C@@H](c3ccc(OCCO)cc3)[C@]3(C(=O)Nc4ccc(C#CC5=CCCCC5)cc43)[C@@H](C(=O)N3CCN(c4ncccn4)CC3)[C@H]12`, the cytotoxicity call is reported as “inactive”. With `C=CC[C@@H](CC(=O)N[C@H](CO)Cc1ccccc1)C(=O)NC[C@H](OC(=O)[C@@H](CC=C)Cc1ccc(F)cc1)c1ccccc1` the cytotoxicity call was “active”. In the case of `C[C@@H]1CN([C@@H](C)CO)C(=O)CCCn2cc(nn2)CO[C@@H]1CN(C)C(=O)C1CC1`, the cytotoxicity call is reported as “inactive”. With `C[C@H]1CN([C@@H](C)CO)C(=O)c2cc(NC(=O)CCCCCC(=O)Nc3ccccc3N)ccc2O[C@H]1CN(C)CC1CCCCC1` the cytotoxicity call was “active”. With `C[C@@H]1CN([C@@H](C)CO)C(=O)c2cc(NC(=O)Nc3ccc(C(F)(F)F)cc3)ccc2O[C@@H]1CN(C)CC1CCCCC1` the cytotoxicity call was “active”. With `C[C@@H](O)[C@H](N)C(=O)N[C@@H](CCCCN)C(=O)N1CCC[C@H]1C(=O)N[C@@H](CCCNC(=N)N)C(=O)O` the cytotoxicity call was “inactive”. With `C[C@H](CO)N1C[C@H](C)[C@@H](CN(C)S(=O)(=O)c2cn(C)cn2)Oc2ccc(NS(C)(=O)=O)cc2C1=O` the cytotoxicity call was “inactive”. `COc1ccc(NC(=O)Nc2ccc3c(c2)C(=O)N([C@H](C)CO)C[C@H](C)[C@@H](CN(C)S(=O)(=O)c2ccc(OC)cc2)OCCCC[C@@H](C)O3)cc1` was tested, and the cytotoxicity call was “inactive”. For `Cc1noc(C)c1NC(=O)N(C)C[C@H]1Oc2c(NC(=O)Cn3cnnn3)cccc2C(=O)N([C@H](C)CO)C[C@@H]1C`, the cytotoxicity call was “inactive”. `C[C@H](CO)N1C[C@H](C)[C@@H](CN(C)Cc2ccc3c(c2)OCO3)Oc2ccc(NC(=O)Nc3cccc4ccccc34)cc2C1=O` was tested, and the cytotoxicity call was “inactive”. For `C[C@@H]1CN([C@H](C)CO)C(=O)Cc2cc(NC(=O)Nc3cccc4ccccc34)ccc2O[C@H]1CN(C)C(=O)Nc1cccc2ccccc12`, the cytotoxicity call was “inactive”. In the case of `Cc1ccc(S(=O)(=O)Nc2ccc3c(c2)C(=O)N([C@@H](C)CO)C[C@@H](C)[C@H](CN(C)S(=O)(=O)c2ccc(F)cc2)OCCCC[C@@H](C)O3)cc1`, the cytotoxicity call is reported as “inactive”. `C[C@H](CO)N1C[C@H](C)[C@H](CN(C)C(=O)Nc2ccccc2)Oc2ccc(NC(=O)Nc3ccc(C(F)(F)F)cc3)cc2CC1=O` was tested, and the cytotoxicity call was “active”. `C[C@H](CO)N1C[C@H](C)[C@@H](CN(C)Cc2ccc(Cl)c(Cl)c2)OCCCC[C@H](C)Oc2ccc(NC(=O)NC3CCCCC3)cc2C1=O` was tested, and the cytotoxicity call was “active”. `C[C@@H]1CN([C@@H](C)CO)C(=O)c2cc(NC(=O)Nc3cccc4ccccc34)ccc2O[C@@H]1CN(C)Cc1ccncc1` was tested, and the cytotoxicity call was “inactive”. In the case of `COc1ccc(CN(C)C[C@@H]2OCCCC[C@H](C)Oc3ccc(NC(=O)Nc4ccc5c(c4)OCO5)cc3C(=O)N([C@H](C)CO)C[C@@H]2C)cc1`, the cytotoxicity call is reported as “inactive”. With `CCS(=O)(=O)N1C[C@]2(CCN(CC2)Cc2cccc(c2)OC)c2c(n(c3cc(ccc23)OC)C)[C@@H]1CO` the cytotoxicity call was “inactive”. In the case of `C[C@H]1O[C@@H](O[C@H]2[C@@H](O)[C@@H](O)[C@@H](O[C@H]3CC[C@]4(C)[C@H]5CC=C6[C@H]7CC(C)(C)[C@H]8C[C@]7(C(=O)O8)[C@@H](O)C[C@]6(C)[C@@]5(C)CC[C@H]4C3(C)C)O[C@@H]2CO)[C@@H](O)[C@@H](O[C@H]2OC[C@@H](O)[C@@H](O)[C@@H]2O)[C@@H]1O`, the cytotoxicity call is reported as “inactive”. `C[C@H]1CN([C@@H](C)CO)C(=O)c2cc(NC(=O)Cc3ccccc3)ccc2O[C@H]1CN(C)Cc1ccc(Oc2ccccc2)cc1` was tested, and the cytotoxicity call was “inactive”. In the case of `CC(C)NC(=N)NC(=N)Nc1ccc(Cl)cc1.Cl`, the cytotoxicity call is reported as “active”. For `C[C@@H]1CCCCO[C@@H](CN(C)C(=O)Nc2ccccc2)[C@@H](C)CN([C@H](C)CO)C(=O)c2cc(NC(=O)Nc3cccc4ccccc34)ccc2O1`, the cytotoxicity call was “inactive”. `C[C@@H]1CCCCO[C@@H](CN(C)S(=O)(=O)c2ccc(Cl)cc2)[C@H](C)CN([C@H](C)CO)C(=O)c2cc(NS(=O)(=O)c3ccc(F)cc3)ccc2O1` was tested, and the cytotoxicity call was “inactive”. `COc1ccc(S(=O)(=O)N(C)C[C@H]2Oc3c(NS(=O)(=O)c4ccc(C)cc4)cccc3C(=O)N([C@@H](C)CO)C[C@@H]2C)cc1` was tested, and the cytotoxicity call was “inactive”. In the case of `O=C(C[C@H]1C[C@@H]2c3cc(NC(=O)C4CCOCC4)ccc3O[C@@H]2[C@@H](CO)O1)NCCN1CCCCC1`, the cytotoxicity call is reported as “inactive”. For `C[C@H](CO)N1C[C@H](C)[C@@H](CN(C)Cc2ccc(-c3ccccc3)cc2)Oc2ccc(NC(=O)CCC(F)(F)F)cc2C1=O`, the cytotoxicity call was “inactive”. For `COc1cccc(NC(=O)N(C)C[C@H]2Oc3cc(C#Cc4ccncc4)ccc3S(=O)(=O)N([C@@H](C)CO)C[C@@H]2C)c1`, the cytotoxicity call was “active”. With `CC[C@@](N)(C(=O)O)c1ccccc1` the cytotoxicity call was “inactive”. With `C[C@H](CO)N1C[C@H](C)[C@@H](CN(C)Cc2ccc(Oc3ccccc3)cc2)Oc2ccc(NS(=O)(=O)c3ccccc3)cc2CC1=O` the cytotoxicity call was “inactive”. In the case of `COc1ccc([C@@H]([C@H](Cc2ccccc2)OC(C)=O)N2C[C@@H](CC(=O)N(C)C)[C@H]3[C@@H]([C@@H]2Cc2ccccc2)N(C)O[C@@H]3c2ccccc2)cc1`, the cytotoxicity call is reported as “active”. `CC(C)(C)c1csc(-c2ccc(-c3cccs3)s2)n1` was tested, and the cytotoxicity call was “inactive”. `Cc1noc(C)c1S(=O)(=O)Nc1ccc2c(c1)C(=O)N([C@H](C)CO)C[C@H](C)[C@H](CN(C)C)OCCCC[C@H](C)O2` was tested, and the cytotoxicity call was “inactive”. For `C[C@@H]1CN([C@H](C)CO)C(=O)Cc2cc(NC(=O)Nc3ccc(C(F)(F)F)cc3)ccc2O[C@H]1CN(C)Cc1ccc(Cl)c(Cl)c1`, the cytotoxicity call was “inactive”. For `Cc1ccc(S(=O)(=O)N(C)C[C@H]2OCCCC[C@H](C)Oc3ccc(NC(=O)Nc4c(C)noc4C)cc3C(=O)N([C@@H](C)CO)C[C@@H]2C)cc1`, the cytotoxicity call was “inactive”. With `C[C@H]1CCCCO[C@@H](CN(C)C(=O)NC2CCCCC2)[C@@H](C)CN([C@@H](C)CO)C(=O)c2cc(NC(=O)Nc3ccc(F)cc3)ccc2O1` the cytotoxicity call was “active”. In the case of `CC(C)COCC(CN(Cc1ccccc1)c1ccccc1)N1CCCC1.Cl` (stereo not given), the cytotoxicity call is reported as “active”. For `CC(=O)O[C@H]1CC(C)(C)C[C@H]2[C@]13CO[C@@]21CC[C@@H]2[C@@]4(C)CC[C@H](O[C@@H]5O[C@H](C(=O)O)[C@@H](O)[C@H](O[C@@H]6O[C@H](CO)[C@H](O)[C@H](O)[C@H]6O[C@@H]6O[C@@H](C)[C@H](O)[C@@H](O)[C@H]6O)[C@H]5O[C@@H]5O[C@H](CO)[C@@H](O)[C@H](O)[C@H]5O)C(C)(C)[C@@H]4CC[C@@]2(C)[C@]1(C)C[C@H]3O`, the cytotoxicity call was “active”. With `C[C@H]1CN([C@@H](C)CO)C(=O)c2cc(NC(=O)Cn3cnnn3)ccc2O[C@@H]1CN(C)S(=O)(=O)c1cn(C)cn1` the cytotoxicity call was “inactive”. With `CC(C)CC#Cc1cnc2c(c1)C(=O)N([C@@H](C)CO)C[C@@H](C)[C@H](CN(C)S(=O)(=O)c1cccs1)O2` the cytotoxicity call was “inactive”. In the case of `O=C(CN1CCOCC1)NCC[C@@H]1CC[C@@H](NC(=O)c2ccccc2F)[C@@H](CO)O1`, the cytotoxicity call is reported as “inactive”. `CC(C)CS(=O)(=O)N1C[C@H]2C[C@H](C(=O)N3CCOCC3)[C@@H](C1)O2` was tested, and the cytotoxicity call was “inactive”. For `C[C@@H]1CN([C@H](C)CO)C(=O)Cc2cc(NC(=O)Cn3cnnn3)ccc2O[C@H]1CN(C)C(=O)NC1CCCCC1`, the cytotoxicity call was “inactive”. With `COc1ccc(S(=O)(=O)N(C)C[C@H]2Oc3ccc(NS(=O)(=O)c4c(C)noc4C)cc3CC(=O)N([C@H](C)CO)C[C@@H]2C)cc1` the cytotoxicity call was “inactive”. In the case of `CC(C)NC(=O)N(C)C[C@H]1Oc2ccc(NC(=O)CCCN(C)C)cc2C(=O)N([C@H](C)CO)C[C@H]1C`, the cytotoxicity call is reported as “inactive”. For `C[C@H]1CN([C@@H](C)CO)C(=O)c2cccc(NC(=O)c3ccncc3)c2O[C@H]1CN(C)S(=O)(=O)c1cccs1`, the cytotoxicity call was “inactive”. In the case of `C[C@H](CO)N1C[C@H](C)[C@H](CN(C)C(=O)Nc2ccc(F)cc2)Oc2ccc(NC(=O)CCCCCC(=O)Nc3ccccc3N)cc2CC1=O`, the cytotoxicity call is reported as “inactive”. In the case of `Cc1noc(C)c1S(=O)(=O)Nc1ccc2c(c1)C(=O)N([C@H](C)CO)C[C@@H](C)[C@H](CN(C)C(=O)Nc1ccc(F)cc1)OCCCC[C@@H](C)O2`, the cytotoxicity call is reported as “inactive”. In the case of `C[C@@H]1CN([C@@H](C)CO)C(=O)c2cc(NC(=O)NC3CCCCC3)ccc2O[C@@H](C)CCCCO[C@H]1CN(C)Cc1ccc(C(=O)O)cc1`, the cytotoxicity call is reported as “inactive”. For `C[C@@H]1CN([C@@H](C)CO)C(=O)c2cccc(NS(C)(=O)=O)c2O[C@H]1CN(C)C(=O)Nc1ccccc1`, the cytotoxicity call was “inactive”. `CCC(c1ccc(O)cc1)C(CC)c1ccc(O)cc1` (stereo not given) was tested, and the cytotoxicity call was “inactive”. With `CCOC(=O)[C@H]1C/C=C/C[C@H](C(=O)OCC)C(=O)O[C@H]2[C@@H](OC)O[C@H](CO)[C@@H](OC(=O)Nc3ccc(OC)cc3)[C@@H]2OC1=O` the cytotoxicity call was “inactive”. In the case of `C[C@@H]1CCCCO[C@H](CN(C)S(=O)(=O)c2cn(C)cn2)[C@@H](C)CN([C@@H](C)CO)C(=O)c2cc(NC(=O)CCCN(C)C)ccc2O1`, the cytotoxicity call is reported as “inactive”. In the case of `NC(=O)CSc1nnnn1-c1cccc(O)c1`, the cytotoxicity call is reported as “inactive”. For `CCS(=O)(=O)Nc1ccc2c(c1)C(=O)N(C)[C@@H]1CC[C@H](CC(=O)N[C@H]3CCN(Cc4ccccc4)C3)O[C@H]1CO2`, the cytotoxicity call was “inactive”. With `CC(C)NC(=O)Nc1ccc2c(c1)C(=O)N([C@H](C)CO)C[C@@H](C)[C@H](CN(C)S(=O)(=O)c1cn(C)cn1)O2` the cytotoxicity call was “inactive”. `C[C@@H]1CN([C@H](C)CO)C(=O)c2cc(NC(=O)c3ccncc3)ccc2O[C@@H](C)CCCCO[C@H]1CN(C)C(=O)Nc1cccc2ccccc12` was tested, and the cytotoxicity call was “inactive”. With `COc1ccc(NC(=O)Nc2ccc3c(c2)CC(=O)N([C@H](C)CO)C[C@@H](C)[C@H](CN(C)Cc2ccc(C(F)(F)F)cc2)O3)cc1` the cytotoxicity call was “inactive”. With `Cc1ccc(-c2cnc3c(c2)C(=O)N([C@H](C)CO)C[C@H](C)[C@@H](CN(C)C(=O)Cc2cccnc2)O3)cc1` the cytotoxicity call was “inactive”. `C[C@@H]1CCCCO[C@H](CN(C)Cc2ccc(C(F)(F)F)cc2)[C@H](C)CN([C@@H](C)CO)C(=O)c2cc(NS(=O)(=O)c3cccs3)ccc2O1` was tested, and the cytotoxicity call was “active”. With `NCCCN` the cytotoxicity call was “inactive”. `Cc1cc(=O)n2nc(S(C)(=O)=O)nc2[nH]1` was tested, and the cytotoxicity call was “inactive”. For `CNC[C@H]1OCCCC[C@@H](C)Oc2ccc(NS(=O)(=O)c3cn(C)cn3)cc2C(=O)N([C@@H](C)CO)C[C@H]1C`, the cytotoxicity call was “inactive”. `C[C@@H]1CCCCO[C@@H](CN(C)Cc2ccc(Cl)c(Cl)c2)[C@H](C)CN([C@@H](C)CO)C(=O)c2cc(NC(=O)Nc3ccc4c(c3)OCO4)ccc2O1` was tested, and the cytotoxicity call was “inactive”. In the case of `C[C@@H]1CN([C@@H](C)CO)C(=O)Cc2cc(NS(=O)(=O)c3ccccc3)ccc2O[C@H]1CN(C)Cc1ccc(Cl)c(Cl)c1`, the cytotoxicity call is reported as “active”. For `C[C@@H]1CN([C@H](C)CO)C(=O)c2cccc(NC(=O)c3ccncc3)c2O[C@H]1CN(C)S(=O)(=O)c1cccs1`, the cytotoxicity call was “inactive”.
